EPAC2 ag: EPAC2 (human) agonism; Q8WZA2; EPAC2 activation, biochemical qHTS; response scale: 100% = 6.5 mM cAMP response; Potency, µM (highest dose often 154 µM), for inactives: top-dose activation, actives largely listed as activators; actives 0.079% (n = 360,000); further: nearly all actives have a fitted effect of over 50% in size
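Setup: EPAC2 100 nM, labeled Rap1B complex 250 nM, free GDP 50 uM. Compound titrations pinned in, brief spin, 5 min room temperature incubation. Kinetic fluorescence read over 30 min, normalized to 6.5 mM cAMP.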
USP1-UAF1 inh: inhibitors of human USP1/UAF1 deubiquitinase | O94782 | recombinant USP1/UAF1, Ub-Rhodamine cleavage fluorescence | AID 743255 | actives 0.23% (n = 390,000) | Potency, µM (doses to about 57.1 µM), for the others: at the highest dose activity change, negative = inhibition, most hits filed as inhibitors; further: on the % scale 0 is the no-effect control and ±100 the full control effect; nearly all actives have a fitted effect of over 60% in size
Target sequence (O94782 whole entry, looked up): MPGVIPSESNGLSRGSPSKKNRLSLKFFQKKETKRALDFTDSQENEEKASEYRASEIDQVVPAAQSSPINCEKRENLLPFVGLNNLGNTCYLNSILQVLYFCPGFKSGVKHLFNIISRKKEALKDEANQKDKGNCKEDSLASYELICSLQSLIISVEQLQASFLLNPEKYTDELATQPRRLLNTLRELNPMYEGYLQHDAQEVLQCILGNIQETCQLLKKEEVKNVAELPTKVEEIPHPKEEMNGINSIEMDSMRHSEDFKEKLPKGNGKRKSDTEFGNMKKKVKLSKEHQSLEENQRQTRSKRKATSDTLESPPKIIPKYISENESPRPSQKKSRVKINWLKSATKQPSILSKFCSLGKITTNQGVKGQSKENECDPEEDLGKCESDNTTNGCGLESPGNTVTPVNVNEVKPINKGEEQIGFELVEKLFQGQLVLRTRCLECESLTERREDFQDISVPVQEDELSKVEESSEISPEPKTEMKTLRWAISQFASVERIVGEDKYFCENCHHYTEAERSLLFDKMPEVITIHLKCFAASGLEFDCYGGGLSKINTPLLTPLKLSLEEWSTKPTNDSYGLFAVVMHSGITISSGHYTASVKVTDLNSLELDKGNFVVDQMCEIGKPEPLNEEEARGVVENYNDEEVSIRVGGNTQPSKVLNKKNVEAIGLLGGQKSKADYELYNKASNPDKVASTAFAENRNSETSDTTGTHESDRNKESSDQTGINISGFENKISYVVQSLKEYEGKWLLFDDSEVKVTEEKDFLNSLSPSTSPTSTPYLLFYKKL
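1 nM enzyme complex + cpd, 15 min RT; start with Ub-Rho 150nM final; kinetic fluorescence ex 480/em 540, 6 reads q60 s. Buffer 50mM HEPES pH 7.8, 0.5mM EDTA, 0.1 mg/ml BSA, 1mM TCEP, 0.01% Tween-20.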
EPAC1 antagonist: EPAC1 (human) antagonism; actives 0.14% (n = 360,000); AID 720709; EPAC1 GEF assay, Rap1b-BODIPY-GDP exchange fluorescence; Potency, µM (titrated, usually from 115 µM), inactives show top-dose activity change, negative = inhibition, actives largely listed as inhibitors; O95398;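 further: plate controls were vehicle for no effect and positive control for full effect; nearly all actives have a fitted effect of over 50% in size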
EPAC2 antagonist: EPAC2 (human) antagonism. EPAC2 GEF exchange of Rap1B-BODIPY-GDP, fluorescence. Q8WZA2. actives 0.18% (n = 360,000). Potency, µM (titrated, usually from 114 µM), inactives show top-dose activity, negative = inhibition, actives largely listed as inhibitors; further: on the % scale 0 is the no-effect control and ±100 the full control effect; nearly all actives have a fitted effect of over 45% in size
EPAC1 agonist: agonists of human EPAC1; O95398; EPAC1 agonist qHTS, biochemical assay; response scale: 100% = response to 6.5 mM cAMP; Potency, µM (doses to about 154 µM), for the others: at the top dose activation, usual class: activators; actives 0.073% (n = 360,000); further: nearly all actives have a fitted effect of over 60% in size
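Read-out is the fluorescence drop as BODIPY-GDP leaves Rap1B (480 nm excitation, 540 nm emission), recorded every 5 minutes over 30 minutes. Reactions held 100 nM EPAC1, 250 nM Rap1B–BODIPY-GDP and 50 uM GDP, with 6.5 mM cAMP setting full activation.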
ALOX12 inh: blocks human arachidonate 12S-lipoxygenase; P18054; actives 1.1% (n = 580,000); Potency, µM (titrated, usually from 108 µM), for the others: top-dose activity change, negative = inhibition, hits mostly inhibitors; AID 1671190; purified 12hLO, xylenol orange hydroperoxide absorbance; further: on the % scale 0 is the no-effect control and ±100 the full control effect
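Hydroperoxide product was detected by ferrous iron/xylenol orange as the 573 to 405 nm absorbance ratio. Arachidonic acid at 40 uM (final) was turned over for 30 min at room temperature by 150 nM human 12hLO, pH 7.0 Hepes buffer, after 15 min compound preincubation.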
Starred values were filed as active, the others as inactive; u = inconclusive; x = no result given; ! = repeats disagree; [ ] = remark or other dose. This is a sample that favours compounds with a hit; in the whole collection about 1.3% have one here. The call rests on the fitted dose curve; in most records, active means well fitted curve in the direction sought with a large enough effect; inconclusive means small, poorly fitted or top-dose-only effect, or another doubt; inactive means no such curve, though single readings can be large; an effect the other way counts as inactive or inconclusive. Potency means the concentration at half of the fitted maximal effect.

SMILES	EPAC2 ag	USP1-UAF1 inh	EPAC1 antagonist	EPAC2 antagonist	EPAC1 agonist	ALOX12 inh
FC(F)(F)c1ccc(Cl)c(N/N=C/C(c2ccccc2)c2ccccc2)c1	x	x	x	x	x	14.4%
CCOC(=O)C(=O)N1CCN(c2nc(C)c3c(c2C#N)CCCC3)CC1	x	x	x	x	x	5.3%
COc1ccccc1N1C(=O)C2C(C(=O)c3ccccc3)=NN(c3ccccc3)C2C1=O (centres undefined)	17.5%	u	-16.8%	3.3%	u	u
O=S(=O)(c1ccc(NC(=S)NC23CC4CC(CC(C4)C2)C3)cc1)N1CCCCC1	1.8%	-21.4%	7.4%	-12.7%	-4.6%	44.7µM*
Oc1cc2ccccc2cc1-c1n[nH]c(=S)o1	4.0%	-17.7%	79.4µM*	-6.5%	-8.9%	13.7%
Cc1ccc(S(=O)(=O)C(C#N)c2nc3ccccc3nc2N2CCN(C)CC2)cc1 (centres undefined)	2.2%	-0.6%	9.8%	2.5%	-3.2%	u
CCCCc1nnc2sc(-c3ccc(OCC)c(OCC)c3)nn12	x	x	x	x	x	-6.5%
COc1cc(C(=O)NC(=S)Nc2ccc(Cl)c(C(=O)O)c2)cc(OC)c1OC	-0.2%	-24.1%	13.1%	1.7%	0.2%	u
COc1nc(C)cc(C)c1S(=O)(=O)c1ccccc1C	-0.3%	-4.3%	-0.5%	12.6µM*	-0.4%	17.5%
Cc1ccc(-c2csc3nc[nH]c(=S)c23)cc1	-9.8%	-21.7%	-3.6%	-2.7%	3.5%	35.5µM*
Cc1cc(C)cc(NC(=S)NCCSc2ccc(Cl)cc2)c1	14.4%	-15.5%	3.3%	-17.4%	9.2%	u
CCCCCCCC/C=C\CCCCCCCC(=O)NCCc1ccc(O)c(O)c1	-16.5%	-23.4%	u	-22.7%	-46.6%	5.62µM*!
Cc1c(NC(=O)c2cc3cc(Br)ccc3[nH]2)c(=O)n(-c2ccccc2)n1C	x	x	x	x	x	50.1µM*
CCN(CC)c1ccc(/C=C2\C(=O)c3ccc(C(=O)O)cc3C2=O)cc1	7.1%	14.1µM*	u	u	6.3%	7.2%
CC(C)OC(=O)CCNC(=O)c1ccc(Cl)cc1Cl	x	x	x	x	x	25.0%
S=c1[nH]nc(-c2cc(-c3ccco3)[nH]n2)n1-c1ccccc1	0.1%	-10.7%	-11.6%	-4.3%	7.2%	22.4µM*
N#Cc1c(NC(=O)c2ccc(Br)o2)n(-c2ccccc2)c2nc3ccccc3nc12	26.6%	6.31µM*	u	u	-13.9%	u
CCCOc1ccccc1/C=C1/C(=O)ON=C1C	-0.8%	-23.6%	-3.4%	-4.9%	3.3%	39.8µM*
COc1ccccc1NS(=O)(=O)c1ccc2ccccc2c1	22.8%	-26.1%	-4.2%	12.6µM*	15.6%	9.8%
CCOc1ccc(C=NNc2ccc(S(=O)(=O)Nc3ccccc3C(=O)O)cc2[N+](=O)[O-])cc1OC	-4.8%	-26.5%	-12.7%	-13.4%	5.5%	x
O=C(c1ccccc1)N1Cc2[nH]cnc2C[C@H]1c1nc(-c2ccncc2)no1	x	x	x	x	x	42.6%[176 µM]
Oc1ccc(Br)cc1/C=N/NC(=S)NCCc1ccccc1	7.0%	-19.8%	-7.0%	2.8%	9.5%	u
COC(=O)C1CN(Cc2cn(Cc3ccc(C)cc3)nn2)CCS(=O)(=O)N1Cc1ccc(C)cc1 (centres undefined)	x	x	x	x	x	15.8µM*
O=C(O)c1ccc(N/N=C/c2ccc(-c3ccccc3)cc2)cc1	5.0%	-13.9%	0.1%	-20.1%	-13.3%	u
S=c1nccc(-c2ccc(Cl)cc2)[nH]1	2.0%	14.8%	-1.5%	-10.6%	10.0%	12.6µM*
SMILES	EPAC2 ag	USP1-UAF1 inh	EPAC1 antagonist	EPAC2 antagonist	EPAC1 agonist	ALOX12 inh
CN1/C(=C\C=C2/SC(=S)N(CC(=O)O)C2=O)C(C)(C)c2ccccc21	112µM*	25.1µM*	0.6%	46.6%	63.1µM*	-14.6%
Cc1sc2nc[nH]c(=S)c2c1-c1ccccc1	-9.5%	-16.8%	-2.0%	-3.3%	3.7%	31.6µM*
COc1ccc(C(=O)Oc2ccc3c(-c4ccc(OC)cc4)cc(=O)oc3c2)cc1	x	x	x	x	x	-11.6%
Cc1ccc(OCc2cc(=O)n3oc(C)cc3n2)c(NC(=O)c2ccccc2C(F)(F)F)c1	x	x	x	x	x	-10.1%
CCCCCCCc1ccc(C(=O)CCC(=O)O)cc1	x	x	x	x	x	-19.2%
CC(C)c1ccc(CNCCCSc2ncccn2)cc1	-2.3%	-16.1%	14.7%	6.5%	-1.9%	25.1µM*
O=C(O)CN1C(=O)/C(=C\c2cc([N+](=O)[O-])ccc2OCc2ccccc2Cl)SC1=S	5.1%	u	u	-12.6%	2.6%	14.1µM*
COC(=O)CCNC(=O)c1cc(C2CC2)nc2ccccc12	x	x	x	x	x	24.1%
CC(C)C1OC2(C)OC(=N)C1(C#N)C(C#N)(C#N)C2c1ccccc1 (centres undefined)	2.6%	-15.8%	-9.0%	2.0%	-8.1%	u
COc1ccccc1C(C(=O)c1ccccc1)c1ccc(O)cc1 (centres undefined)	0.8%	x	-16.0%	56.2µM*	2.9%	-23.8%
CCOC(=O)C1=C(C)N=c2s/c(=C/c3ccc(OCC(=O)O)c(OC)c3)c(=O)n2C1c1ccc(Cl)cc1 (centres undefined)	-9.3%	u	u	56.7%	u	25.1µM*
S=C(NCCc1ccccc1)Nc1ccc(Br)cc1	10.8%	-13.4%	-20.4%	-4.0%	9.9%	35.5µM*
O=C(CC(c1ccccc1)c1ccccc1)Nc1ccc(Cl)cn1	6.31µM*	-14.9%	-8.9%	-15.0%	15.6%	83.1%
O=C1CC(=C(c2ccccc2)c2ccccc2)C(=O)N1CCCCN1CCN(c2ccccc2)CC1	11.3%	-15.3%	-11.0%	-2.5%	-5.7%	39.8µM*
O=C(c1cccc2ccccc12)N1CCN(Cc2ccccc2F)CC1	9.8%	-11.1%	-0.5%	-0.8%	10.6%	-26.0%
FC(F)(F)c1ccc(Cl)c(N/N=C/c2ccc(Cl)cc2Cl)c1	x	x	x	x	x	39.8µM*
COc1ccc(NC(=O)C2(C)CN(C)Cc3ccc(NCc4ccccc4)nc32)cc1 (centres undefined)	x	x	x	x	x	1.0%[176 µM]
COc1cc(/C=C2\SC(=Nc3ccccc3)NC2=O)cc(Cl)c1O	9.5%	u	-22.8%	-13.8%	21.9%	u
CCc1ccc2nc(Nc3nc(CSc4ccc(C)cc4)cc(=O)[nH]3)nc(C)c2c1	x	x	x	x	x	-7.4%
O=C1c2ccccc2C(=O)N1Cc1ccco1	-7.1%	-16.5%	3.3%	5.3%	3.7%	0.0%
C/C(=N\NC(=S)NCc1ccccc1)c1cccs1	15.5%	-13.1%	-11.3%	3.6%	3.8%	39.8µM*
C/C(=N\NC(=O)CNc1cccc(C(F)(F)F)c1)c1ccc(Br)cc1	-5.0%	-14.0%	8.8%	23.1%	-5.6%	19.6%
CCOC(=O)C1=C(NC(=S)NC(=O)c2ccccc2)c2ccccc2CC1(C)CC (centres undefined)	-3.7%	-17.0%	-15.1%	-3.1%	-1.1%	15.8µM*
COc1ccc(N2CSC3=C(C#N)C(c4cccc(OC)c4OC)CC(=O)N3C2)cc1 (centres undefined)	4.0%	-18.2%	-15.0%	-22.0%	0.8%	11.2µM*
Cc1ccc(S(=O)(=O)NC[C@H]2O[C@@H](CO)[C@@H](O)[C@H]2N2CCN(c3ncccn3)CC2)cc1	x	x	x	x	x	15.8µM*
